The text below walks through data of PubChem BioAssay (Tox21).

Several values for one entry are separate records, joined by “and”; a condition that tells them apart may be missing. Identical values can stand only once. Results filed as inconclusive are left out. Some compounds were tested as several samples or in several runs, with calls that do not always agree. Activity calls are given as the source filed them. Unless noted, calls come from the whole dose curve; as a rule, active = well fitted curve in the direction sought with a large enough effect in the repeat runs; inconclusive = weak or mixed curves; inactive = no such curve, though single readings can be large; an effect the other way counts as inactive or inconclusive.

The target in experiment [1] is Thyrotropin receptor (Homo sapiens) (UniProt P16473). The experiment in a line: qHTS assay to identify small molecule agonists of the thyroid stimulating hormone receptor (TSHR) signaling pathway (AID 1224843; calls by dose curve; note: nearly all actives have a fitted effect of over 45% in size). The method, boiled down: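 TSHR-HEK293 cells in agonist mode, 30 min room-temperature step, then cAMP measured by competitive HTRF (cAMP-d2 with anti-cAMP cryptate) after 1 h at room temperature. Tested at 15 concentrations in triplicate.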

Experiment [2] is described as follows: qHTS assay to identify small molecule agonists of the hypoxia (HIF-1) signaling pathway - cell viability counter screen (AID 1224844; calls by dose curve; note: nearly all actives have a fitted effect of over 50% in size; note: potency is the fitted concentration of half-maximal effect). The method, boiled down:
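Luminescent ATP content (CellTiter-Glo, 30 min, room temperature) served as the viability measure in HRE-bla ME-180 cells exposed to compounds for 17 hrs in low-serum medium (0.5% dialyzed FBS).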

Experiment [3] can be described thus: qHTS assay to identify small molecule agonists of H2AX (AID 1224845; active = well fitted activation curve with a large enough effect in the signal ratio in the repeat runs, not every such curve was filed as active; the % refers to the signal ratio). Summed up: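 Wild-type CHO-K1 cells, plated overnight, exposed 3hr at 37C to 15 concentrations (0.76% DMSO final). Lysed, then HTRF anti-pH2AX (S139) cryptate and anti-H2AX-d2 antibodies, 24 hr room temperature; 665/620 nm emission read.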
The nature of experiment [4]: qHTS assay to identify small molecule agonists of the hypoxia (HIF-1) signaling pathway (AID 1224846; active = well fitted activation curve with a large enough effect in the signal ratio in the repeat runs, not every such curve was filed as active; the % refers to the signal ratio). The method, boiled down: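 Measured by blue/green FRET after loading CCF4-AM: beta-lactamase expressed from a hypoxia response element in ME-180 cells. Test agents were delivered in DMSO and left 17 hrs; cells had been plated 5 hrs earlier in low-serum (0.5% dialyzed FBS) medium.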

Experiment [5] is described as follows: qHTS assay to identify small molecule agonists of H2AX - cell viability counter screen (AID 1224847; calls by dose curve; note: top concentration of the series differs between compounds; nearly all actives have a fitted effect of over 30% in size). Summed up: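 CHO-K1 wt, 1000 cells/well, o/n 37C; cpds 15 conc, 3 h 37C, 0.76% DMSO; CellTiter-Glo, 30 min RT, luminescence.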
A short description of experiment [6]: qHTS RealTime-Glo MT Cell Viability Assay in HepG2 cells - 24 hour (AID 1224867). Note: nearly all actives have a fitted effect of over 50% in size. The method, boiled down:
(§1)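 HepG2 cells (600/well) were dispensed with RealTime-Glo reagents, incubated 5 h at 37 °C, then treated with compounds in DMSO for up to 40 h. Nonlytic NanoLuc luminescence reflecting viable cells was read at each stated time point.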

A short description of experiment [7]: qHTS RealTime-Glo MT Cell Viability Assay in HEK293 cells - 32 hour (AID 1224868). Note: nearly all actives have a fitted effect of over 50% in size. Note: potency is the fitted concentration of half-maximal effect. The method, boiled down:
(§2)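 HEK293 cells seeded with NanoLuc/prosubstrate reagent, rested 5 h at 37 C, then dosed and kept at 37 C up to 40 h. Nonlytic real-time luminescence from viable cells read at 0, 8, 16, 24, 32 and 40 h.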

The nature of experiment [8]: A CellTox Green Cytotoxicity Assay to monitor cytotoxicity in HEK293 cells - 0 hour (AID 1224869). Note: nearly all actives have a fitted effect of over 50% in size. The method, boiled down:
(§3)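 Each value comes from one timepoint of a single continuous run in which HEK293 cells with CellTox Green were exposed to compound for up to 40 h at 37 C, dye fluorescence rising with cell death.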

A short description of experiment [9]: qHTS RealTime-Glo MT Cell Viability Assay in HepG2 cells - 40 hour (AID 1224870). Note: nearly all actives have a fitted effect of over 50% in size. The method, boiled down:
(§4)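 HepG2 cells (600/well) mixed with RealTime-Glo MT reagent, settled 5 h at 37 C/5% CO2 before compound addition. Nonlytic NanoLuc luminescence from viable-cell prosubstrate reduction read repeatedly during 40 h treatment at 37 C.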

A short description of experiment [10]: A CellTox Green Cytotoxicity Assay to monitor cytotoxicity in HEK293 cells - 40 hour (AID 1224871). Note: nearly all actives have a fitted effect of over 45% in size. The method, boiled down: as §3
Experiment [11] can be described thus: qHTS RealTime-Glo MT Cell Viability Assay in HEK293 cells - 16 hour (AID 1224872). Note: nearly all actives have a fitted effect of over 50% in size. Note: potency is the fitted concentration of half-maximal effect. Summed up:
as §2

Experiment [12] in a line: qHTS RealTime-Glo MT Cell Viability Assay in HepG2 cells - 8 hour (AID 1224873). Note: nearly all actives have a fitted effect of over 55% in size. The method, boiled down: as §4
The nature of experiment [13]: qHTS RealTime-Glo MT Cell Viability Assay in HEK293 cells - 40 hour (AID 1224874). Note: nearly all actives have a fitted effect of over 50% in size. Note: potency is the fitted concentration of half-maximal effect. Particulars: RealTime-Glo luminescence; max response: stronger effect = lower value. The method, boiled down:
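qHTS format; HEK293 cells with NanoLuc/prosubstrate reagent, 37 C/5% CO2 for 5 h pre-dosing; compounds 23 nL in DMSO; luminescence at each time point reflects viable cells.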

Experiment [14] in a line: A CellTox Green Cytotoxicity Assay to monitor cytotoxicity in HEK293 cells - 24 hour (AID 1224875). Note: nearly all actives have a fitted effect of over 45% in size. Summed up:
as §3

Experiment [15] can be described thus: qHTS RealTime-Glo MT Cell Viability Assay in HepG2 cells - 32 hour (AID 1224877). Note: nearly all actives have a fitted effect of over 55% in size. The method, boiled down: as §1
Experiment [16] can be described thus: A CellTox Green Cytotoxicity Assay to monitor cytotoxicity in HepG2 cells - 24 hour (AID 1224878). Note: nearly all actives have a fitted effect of over 45% in size. The method, boiled down: (§5)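 Continuous culture of HepG2 cells with a membrane-impermeant DNA dye; rising fluorescence marks dead cells. Compound exposure lasted up to 40 h at 37 C, with reads every 8 h from 0 h.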
A short description of experiment [17]: A CellTox Green Cytotoxicity Assay to monitor cytotoxicity in HepG2 cells - 40 hour (AID 1224879). Note: nearly all actives have a fitted effect of over 40% in size. Summed up:
as §5

The nature of experiment [18]: A CellTox Green Cytotoxicity Assay to monitor cytotoxicity in HepG2 cells - 16 hour (AID 1224876). Note: nearly all actives have a fitted effect of over 45% in size. Summed up:
as §5

Experiment [19] in a line: qHTS assay to identify small molecule antagonists of the estrogen related receptor (ERR) signaling pathway from Tox21 library (AID 1224848). Note: nearly all actives have a fitted effect of over 50% in size. The method, boiled down: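 ERR reporter cell line (from NTP) seeded 2,000 cells/well, rested 6 h at 37 C/5% CO2, then pin-dosed with compounds in DMSO. After 18 h at 37 C, ONE-Glo added; luminescence read after 30 min at room temperature.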

Experiment [20] in a line: qHTS assay to identify small molecule agonists of the estrogen related receptor (ERR) signaling pathway from Tox21 library (AID 1224849; calls by dose curve; note: nearly all actives have a fitted effect of over 15% in size). The conditions noted are these: ERR reporter cell line, ONE-Glo luciferase, 18 h; at 92.4 µM (top of the series). The method, boiled down:
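We plated ERR reporter cells, waited 6 h, added compounds in DMSO by pin tool and incubated them 18 h at 37 C. ONE-Glo was then added and luminescence read after 30 min.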
% is set by controls: 0 for no effect and ±100 for the full control effect.

Sequence of Thyrotropin receptor (Homo sapiens) (P16473 whole entry, looked up): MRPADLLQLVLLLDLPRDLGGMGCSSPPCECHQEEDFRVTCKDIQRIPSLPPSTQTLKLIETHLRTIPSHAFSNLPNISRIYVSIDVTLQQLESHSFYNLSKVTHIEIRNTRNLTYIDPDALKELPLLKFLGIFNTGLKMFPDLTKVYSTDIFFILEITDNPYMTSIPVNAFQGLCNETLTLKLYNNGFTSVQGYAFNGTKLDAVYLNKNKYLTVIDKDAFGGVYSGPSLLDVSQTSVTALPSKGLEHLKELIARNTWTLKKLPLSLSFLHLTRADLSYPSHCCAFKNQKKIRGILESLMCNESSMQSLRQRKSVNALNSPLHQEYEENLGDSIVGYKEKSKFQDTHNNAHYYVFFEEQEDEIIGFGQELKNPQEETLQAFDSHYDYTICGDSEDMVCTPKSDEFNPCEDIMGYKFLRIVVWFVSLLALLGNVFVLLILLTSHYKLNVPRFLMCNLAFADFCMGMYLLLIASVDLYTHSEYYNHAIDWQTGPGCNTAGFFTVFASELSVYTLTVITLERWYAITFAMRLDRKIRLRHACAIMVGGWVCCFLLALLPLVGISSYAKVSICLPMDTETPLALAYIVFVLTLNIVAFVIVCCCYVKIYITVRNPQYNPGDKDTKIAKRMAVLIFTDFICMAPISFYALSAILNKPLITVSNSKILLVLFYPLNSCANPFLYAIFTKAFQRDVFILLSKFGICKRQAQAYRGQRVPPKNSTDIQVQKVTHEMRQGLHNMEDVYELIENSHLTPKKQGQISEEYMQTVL

With `O=C(O)Cc1cccc2ccccc12`, the Potency entry in [1], in [3], in experiment [5], in experiment [7], in experiment [8] and in experiment [10] was “inactive” each time. The Potency result in [11], in experiment [14], in experiment [16] and in experiment [17] was “inactive” each time. Further, in [2], the Potency result was “inactive and 4.36 µM (active)”. The compound was called inactive in experiment [4], in [6], in [9], in experiment [12] and in experiment [15]. Moreover, the max response in experiment [13] was 0.279% (inactive) and 2.27% (inactive) and -0.352% (inactive).

Regarding `COc1cc(C=O)ccc1O`, the Potency result in [1], in [2], in experiment [3], in experiment [5], in [7] and in experiment [8] was “inactive” in each case. In addition, the Potency result in [10], in experiment [11], in [14], in [18] and in experiment [17] was “inactive” in each case. Moreover, the compound was classed as inactive in experiment [4], in experiment [6], in experiment [9], in [12] and in [15]. The max response in experiment [13] is 0.342% (inactive) and 3.21% (inactive) and 2.85% (inactive).

For the compound `O=C(O)CN(CC(=O)O)CC(=O)O`, the Potency entry in [1], in experiment [2], in [3], in experiment [5], in experiment [19] and in experiment [7] was “inactive” each time. Further, the Potency entry in experiment [8], in experiment [10], in experiment [11], in [14], in experiment [18] and in experiment [17] was “inactive” each time. Also, the outcome in experiment [4], in experiment [6], in [9], in experiment [12] and in experiment [15] was inactive. Besides, the activity change, positive = activation in experiment [20] is 0.123% (inactive) and 2.89% (inactive). For the same compound, in experiment [13], the max response is 3.36% (inactive) and 17.8% (inactive).

In the case of `C/C=C/c1ccc(O)c(OC)c1`, the Potency result in experiment [1], in [2], in experiment [3], in experiment [5], in [7] and in [8] was “inactive” each time. In addition, the Potency entry in [10], in [11], in [14] and in [17] was “inactive” each time. Further, the outcome in experiment [4], in experiment [6], in [9], in [12] and in experiment [15] was inactive. Moreover, in experiment [13], the max response is -5.09% (inactive) and 1.37% (inactive) and 1.68% (inactive).

As for `CC(=O)OC/C=C(C)/C=C/C=C(C)/C=C/C1=C(C)CCCC1(C)C`, the Potency result in experiment [1], in experiment [2], in experiment [3], in [5], in experiment [7] and in [8] was “inactive” each time. Further, the Potency result in [10], in experiment [11], in [14], in [18], in [16] and in [17] was “inactive” each time. For the same compound, the outcome in experiment [4], in experiment [6], in [9], in experiment [12] and in experiment [15] was inactive. Besides, in [13], the max response was -17.8% (inactive) and 3.29% (inactive) and 17.2% (inactive).

For `COc1ccc(C(=O)c2ccccc2)c(O)c1`, the Potency result in experiment [1], in experiment [2], in [3], in experiment [5], in experiment [8] and in [10] was “inactive” in each case. Besides, the Potency entry in experiment [14], in experiment [18], in [16] and in experiment [17] was “inactive” throughout. Also, the call in experiment [4], in experiment [6], in [9], in [12] and in [15] was inactive. In addition, the Potency entry in [7] was “inactive and 9.77 µM (active)”; in [11] it was “inactive and 21.9 µM (active)”; in [13], 7.76 µM (active). Further, the max response in [13] is -12.2% (inactive) and 5.78% (inactive).

For `COCC(C)N` (stereo not drawn), the Potency entry in experiment [1], in experiment [2], in experiment [3], in [5], in experiment [7] and in experiment [8] was “inactive” each time. The Potency entry in [10], in experiment [11], in experiment [14], in [16] and in [17] was “inactive” throughout. For the same compound, the compound was classed as inactive in experiment [4], in experiment [6], in [9], in experiment [12] and in experiment [15]. In addition, the max response in [13] was 4.72% (inactive) and 4.68% (inactive).

On to `C=C(C)OC(C)=O`, for which the Potency entry in experiment [1], in experiment [2], in experiment [3], in experiment [5], in experiment [19] and in [7] was “inactive” throughout. In addition, the Potency entry in experiment [8], in [10], in [11], in experiment [14], in experiment [18] and in experiment [16] was “inactive” each time. Also, the Potency entry in experiment [17] is “inactive”. Further, the result in experiment [4], in experiment [6], in [9], in experiment [12] and in [15] was inactive. Also, in [20], the activity change, positive = activation is 4.28% (inactive) and 3.36% (inactive). For the same compound, the max response in experiment [13] is 5.33% (inactive) and 0.384% (inactive).

Consider `COC(=O)C1CCC(C(=O)OC)CC1` (stereo not drawn), for which the Potency result in [1], in [2], in [3], in experiment [5], in experiment [19] and in experiment [7] was “inactive” throughout. Besides, the Potency entry in experiment [8], in experiment [10], in experiment [11], in [14], in [18] and in [17] was “inactive” throughout. Moreover, the call in experiment [4], in experiment [6], in experiment [9], in [12] and in experiment [15] was inactive. The activity change, positive = activation in experiment [20] was 0.483% (inactive) and 7.26% (inactive) and 4.66% (inactive). In [13], the max response was 7.05% (inactive) and -2.3% (inactive) and 3.36% (inactive).

Take `CCCCOCCOCCSC#N`: the Potency result in experiment [1], in [2], in experiment [3], in [5], in [7] and in experiment [8] was “inactive” in each case. For the same compound, the Potency result in [10], in experiment [11], in experiment [14] and in experiment [17] was “inactive” throughout. In addition, the result in experiment [4], in [6], in experiment [9], in experiment [12] and in experiment [15] was inactive. The max response in experiment [13] was 7.99% (inactive) and 2.19% (inactive).

`COc1ccccc1NC(=O)CC(C)=O`: the Potency result in experiment [1], in experiment [2], in experiment [3], in [5], in experiment [7] and in experiment [8] was “inactive” in each case. In addition, the Potency result in experiment [10], in experiment [11], in experiment [14], in experiment [16] and in [17] was “inactive” each time. Also, the result in experiment [4], in [6], in experiment [9], in [12] and in [15] was inactive. Moreover, in [13], the max response is -0.191% (inactive) and 6.19% (inactive).

Regarding `COc1cc(O)c(C(=O)c2ccccc2)cc1S(=O)(=O)O`, the Potency entry in [1], in experiment [2], in [3], in experiment [5], in [7] and in experiment [8] was “inactive” throughout. Moreover, the Potency entry in experiment [10], in [11], in experiment [14], in experiment [18], in [16] and in [17] was “inactive” each time. In addition, the compound was classed as inactive in experiment [4], in experiment [6], in experiment [9], in [12] and in experiment [15]. Besides, the max response in experiment [13] was 0.237% (inactive) and 12.7% (inactive) and -17.6% (inactive).
